# Results taken from PubChem BioAssay (Tox21).
# A number with no mark means an inactive call. Inconclusive results are not listed. A call without a number means that no potency is given here. Calls of active or inactive are those of the source. Unless noted, calls follow the shape of the full dose curve.
# Columns and labels:
# [1] = target: Gonadotropin-releasing hormone receptor (Homo sapiens) (UniProt P30968); assay: Human gonadotropin-releasing hormone receptor (GnRHR) small molecule agonists, calcium flux assay in GnRHR-HEK293 cells (AID 1920063); also: nearly all actives have a fitted effect of over 35% in size
# How it was run: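 GnRHR-HEK293, 1500 cells/well, 18 h 37 C/5% CO2; Ca dye 1 h 37 C; cpd pinned (DMSO), agonist mode; kinetic FL 480/540, 3 min, 1 s reads; 15 conc, n=3.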
# [2] = G protein-coupled receptor (GPCR) small molecule agonists, calcium flux assay: HEK293 wild type cell line counter screen (AID 1920065)
# How it was run: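 Kinetic fluorescence at Ex/Em 480/540, recorded every second over 3 min, served as the read-out after compound addition. Each compound was tested at 15 concentrations in triplicate on cells pre-loaded with calcium dye for 1 h.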
# [3] = p53 small molecule agonists, cell-based qHTS assay with human liver microsomes (AID 1963577);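 also: p53 response element beta-lactamase reporter cells with liver microsomes plus NADPH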
# How it was run: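 Metabolically competent format: test substances, human liver microsomes and NADPH (both 0.5 mg/mL final) incubated with p53RE-bla cells 16 h at 37 C. Beta-lactamase reporter signal then quantified by fluorescence.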
# [4] = p53 small molecule agonists, cell-based qHTS assay with rat liver microsomes (AID 1963578)
# How it was run: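 Each plate received p53RE-bla cells, then compound, then rat liver microsomes and NADPH (both 0.5 mg/mL final). Plates were held 16 h at 37 C, and beta-lactamase activity was detected with LiveBLAzer over 2 h.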
# [5] = p53 small molecule agonists, cell-based qHTS assay with human liver microsomes: qHTS cell viability counter screen (AID 1963579); also: nearly all actives have a fitted effect of over 45% in size
# How it was run: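 Tox21 library compounds, delivered from DMSO stocks, were tested on p53RE-bla cells together with 0.5 mg/mL human liver microsomes and 0.5 mg/mL NADPH (final) over 16 h at 37 C; CellTiter-Glo luminescence served as the cytotoxicity measure.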
# [6] = p53 small molecule agonists, cell-based qHTS assay with rat liver microsomes: qHTS cell viability counter screen (AID 1963580); also: nearly all actives have a fitted effect of over 45% in size
# How it was run: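 p53RE-bla HCT-116 cells were exposed 16 h at 37 C to compounds with rat liver microsomes (0.5 mg/mL) and NADPH (0.5 mg/mL). Viability was measured in the same wells as ATP content by CellTiter-Glo luminescence.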
# [7] = target: 5-hydroxytryptamine receptor 2A (Homo sapiens) (UniProt P28223); assay: 5-hydroxytryptamine receptor 2A (HTR2A) small molecule antagonists, cell-based qHTS assay (AID 1963586); also: nearly all actives have a fitted effect of over 45% in size
# How it was run: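 Antagonist-mode intracellular calcium assay: DOI (4 nM) added after 5 min compound pre-incubation at room temperature to dye-loaded HTR2A-CHO cells. Fluorescence followed for 3 min, sampled every second.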
# [8] = target: 5-hydroxytryptamine receptor 2A (Homo sapiens) (UniProt P28223); assay: 5-hydroxytryptamine receptor 2A (HTR2A) small molecule agonists, cell-based qHTS assay (AID 1963587); also: nearly all actives have a fitted effect of over 30% in size; also: potency is read from the fitted curve at half-maximal effect
# How it was run: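 CHO cells stably expressing human HTR2A, plated 18 h, loaded with calcium dye 1 h at 37 C. Agonist mode: compounds added and intracellular calcium fluorescence recorded kinetically for 2 min at 1 sec intervals.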
# [9] = target: Muscarinic acetylcholine receptor M1 (Homo sapiens) (UniProt P11229); assay: Cholinergic receptor muscarinic 1 (CHRM1) small molecule antagonists, cell-based qHTS assay (AID 1963588); also: nearly all actives have a fitted effect of over 40% in size
# How it was run: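 CHRM1-CHO calcium-flux assay, antagonist mode. Cells were seeded 18 h, dye-loaded 1 h at 37 C and given compound for 5 min at RT, then acetylcholine was added at 50nM. FDSS fluorescence was read 3 min; 15 concentrations, three runs.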
# [10] = target: Muscarinic acetylcholine receptor M1 (Homo sapiens) (UniProt P11229); assay: Cholinergic receptor muscarinic 1 (CHRM1) small molecule agonists, cell-based qHTS assay (AID 1963589); also: nearly all actives have a fitted effect of over 35% in size
# How it was run: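 Human M1 in stable CHO line; 18 h plating, 1 h dye load 37 C; cpd added (agonist mode); Ca2+ fluorescence kinetic read, 1 s intervals; 15 conc, 3 runs.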
# [11] = target: Beta-2 adrenergic receptor (Homo sapiens) (UniProt P07550); assay: Adrenergic beta2 receptor (ADRB2) small molecule antagonists, cell-based qHTS assay (AID 1963592); also: series mostly up to about 92 µM; nearly all actives have a fitted effect of over 50% in size
# How it was run: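 Cells (CHO, stable ADRB2 overexpression) incubated 18-20hr at 37C; compounds added from DMSO; agonist mix (1nM isoproterenol, 100uM IBMX, 25uM Ro-20-1724) added; 0.5hr RT; d2-cAMP and anti-cAMP-cryptate added; 1hr RT; 665/615 nm read.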
# [12] = target: D(2) dopamine receptor (Homo sapiens) (UniProt P14416); assay: Dopamine D2 receptor (DRD2) small molecule antagonists, cell-based qHTS assay (AID 1963595; active = well fitted inhibition curve with a large enough effect in the signal ratio in the repeat runs, with a control signal flat; the % refers to the signal ratio)
# How it was run: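 DRD2-HEK293; 0.1 mM Ro20-1724; cpd 10 min RT; NKH477 200 nM + quinpirole 12 nM, 30 min RT; HTRF cAMP (cAMP-d2/anti-cAMP cryptate), 665/620 nm ratio after 1 h.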
# [13] = p53 small molecule agonists, cell-based qHTS assay: qHTS cell viability counter screen (AID 1963581); also: nearly all actives have a fitted effect of over 45% in size
# How it was run: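 HCT-116 p53RE-bla cells, 4,000/well, plated 5 h before compound pin transfer; 16 h at 37 C; bla substrate 2 h RT; then CellTiter-Glo, 30 min RT, luminescence.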
# [14] = cAMP Responsive Elements (CRE) small molecule agonists, cell-based qHTS assay (AID 1963590)
# How it was run: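 HEK 293T CRE-bla, 2,000 cells/well, 18 h preincubation 37 C/5% CO2; cpds (DMSO) pinned, 3 h; LiveBLAzer B/G FRET substrate, 2 h RT.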
# [15] = cAMP Responsive Elements (CRE) small molecule antagonists, cell-based qHTS assay (AID 1963591; active = well fitted inhibition curve with a large enough effect in the signal ratio in the repeat runs, not every such curve was filed as active; the % refers to the signal ratio; also: potency is read from the fitted curve at half-maximal effect)
# How it was run: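 Beta-lactamase reporter read by FRET substrate (LiveBLAzer B/G) after 2 h at room temperature. CRE-bla HEK293T cells had received compound plus 0.25 uM (final) NKH477 for 3 h at 37 °C.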
# [16] = target: Beta-2 adrenergic receptor (Homo sapiens) (UniProt P07550); assay: Adrenergic beta2 receptor (ADRB2) small molecule agonists, cell-based qHTS assay (AID 1963593);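 also: CHO cells stably overexpressing human ADRB2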
# How it was run: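 CHO cells stably over-expressing ADRB2 were plated overnight at 37C, then dosed with compounds plus a stimulation mix containing 100uM IBMX and 25uM Ro-20-1724 for 0.5hr at room temperature. cAMP was measured by HTRF competition, 1hr.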
# [17] = target: D(2) dopamine receptor (Homo sapiens) (UniProt P14416); assay: Dopamine D2 receptor (DRD2) small molecule agonists, cell-based qHTS assay (AID 1963594); also: nearly all actives have a fitted effect of over 35% in size
# How it was run: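 HEK293 cells stably expressing human DRD2, pre-treated with PDE inhibitor Ro20-1724 (0.1 mM final) and compound 10 min at room temperature, then stimulated with NKH477 (200nM […]) for 30 min. cAMP read by HTRF (665/620 nm).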
# [18] = p53 small molecule agonists, cell-based qHTS assay (AID 1963582; active = well fitted activation curve with a large enough effect in the signal ratio in the repeat runs, not every such curve was filed as active; the % refers to the signal ratio)
# How it was run: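 Reporter line: p53RE-bla. Pre-incubation 5 h, 37 C, 5% CO2; compound (DMSO, pin tool) 16 h, 37 C; B/G FRET substrate 2 h RT; fluorescence intensity read.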
# [19] = target: KiSS-1 receptor (Homo sapiens) (UniProt Q969F8); assay: Human kisspeptin (KISS1R) small molecule agonists, calcium flux assay in KISS1R-HEK293 cells (AID 1920064; active = well fitted activation curve with a large enough effect in the repeat runs)
# How it was run: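 Stable human KISS1R HEK293 line; 18 h plating, 37 C/5% CO2; calcium dye 1 h 37 C; compound pin transfer; kinetic fluorescence Ex/Em 480/540, 3 min.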
# Sequence of KiSS-1 receptor (Homo sapiens) (Q969F8 whole entry, looked up): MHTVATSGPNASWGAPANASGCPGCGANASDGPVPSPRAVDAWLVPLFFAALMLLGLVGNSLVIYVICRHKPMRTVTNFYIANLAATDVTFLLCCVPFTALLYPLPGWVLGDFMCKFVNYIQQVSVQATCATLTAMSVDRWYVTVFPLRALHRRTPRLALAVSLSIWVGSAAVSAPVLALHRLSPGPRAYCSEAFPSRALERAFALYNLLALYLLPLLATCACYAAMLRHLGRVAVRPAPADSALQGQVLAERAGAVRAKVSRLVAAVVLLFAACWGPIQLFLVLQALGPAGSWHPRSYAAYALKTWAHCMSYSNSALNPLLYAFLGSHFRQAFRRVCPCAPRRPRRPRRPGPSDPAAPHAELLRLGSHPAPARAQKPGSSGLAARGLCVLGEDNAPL
# Sequence of 5-hydroxytryptamine receptor 2A (Homo sapiens) (P28223 whole entry, looked up): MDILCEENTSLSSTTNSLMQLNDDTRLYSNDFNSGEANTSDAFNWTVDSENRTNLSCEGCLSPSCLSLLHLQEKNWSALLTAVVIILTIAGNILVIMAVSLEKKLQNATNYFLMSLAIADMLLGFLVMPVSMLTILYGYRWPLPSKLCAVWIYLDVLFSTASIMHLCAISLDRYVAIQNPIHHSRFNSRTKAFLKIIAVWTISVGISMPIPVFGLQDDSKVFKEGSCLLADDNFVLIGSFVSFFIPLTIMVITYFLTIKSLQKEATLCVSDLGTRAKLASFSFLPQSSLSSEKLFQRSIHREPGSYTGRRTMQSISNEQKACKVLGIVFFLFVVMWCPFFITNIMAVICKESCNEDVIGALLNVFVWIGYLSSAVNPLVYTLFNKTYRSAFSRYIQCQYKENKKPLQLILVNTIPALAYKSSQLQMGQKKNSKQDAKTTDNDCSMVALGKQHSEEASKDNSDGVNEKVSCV
# Sequence of Beta-2 adrenergic receptor (Homo sapiens) (P07550 whole entry, looked up): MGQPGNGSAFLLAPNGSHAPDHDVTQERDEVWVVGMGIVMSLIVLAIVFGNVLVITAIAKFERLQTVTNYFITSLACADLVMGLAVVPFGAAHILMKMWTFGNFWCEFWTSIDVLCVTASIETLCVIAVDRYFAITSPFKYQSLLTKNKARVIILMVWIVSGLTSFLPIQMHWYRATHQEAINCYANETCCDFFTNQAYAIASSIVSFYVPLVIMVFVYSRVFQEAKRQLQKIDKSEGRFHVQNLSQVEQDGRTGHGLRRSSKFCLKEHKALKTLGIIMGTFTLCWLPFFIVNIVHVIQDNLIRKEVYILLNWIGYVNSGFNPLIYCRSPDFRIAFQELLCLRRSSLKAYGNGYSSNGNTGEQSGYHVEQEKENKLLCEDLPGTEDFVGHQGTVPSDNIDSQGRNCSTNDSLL
# Sequence of D(2) dopamine receptor (Homo sapiens) (P14416 whole entry, looked up): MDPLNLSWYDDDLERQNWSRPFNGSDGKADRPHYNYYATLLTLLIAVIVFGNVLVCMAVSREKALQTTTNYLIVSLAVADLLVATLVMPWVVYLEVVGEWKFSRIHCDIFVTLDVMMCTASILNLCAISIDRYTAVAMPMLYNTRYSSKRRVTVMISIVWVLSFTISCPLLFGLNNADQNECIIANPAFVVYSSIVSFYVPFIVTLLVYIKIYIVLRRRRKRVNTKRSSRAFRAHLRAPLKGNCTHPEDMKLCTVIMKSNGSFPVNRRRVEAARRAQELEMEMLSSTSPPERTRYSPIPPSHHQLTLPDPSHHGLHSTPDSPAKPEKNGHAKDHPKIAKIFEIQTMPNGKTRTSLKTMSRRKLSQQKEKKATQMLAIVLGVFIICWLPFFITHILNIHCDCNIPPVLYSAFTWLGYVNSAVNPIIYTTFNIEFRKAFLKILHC
# Sequence of Gonadotropin-releasing hormone receptor (Homo sapiens) (P30968 whole entry, looked up): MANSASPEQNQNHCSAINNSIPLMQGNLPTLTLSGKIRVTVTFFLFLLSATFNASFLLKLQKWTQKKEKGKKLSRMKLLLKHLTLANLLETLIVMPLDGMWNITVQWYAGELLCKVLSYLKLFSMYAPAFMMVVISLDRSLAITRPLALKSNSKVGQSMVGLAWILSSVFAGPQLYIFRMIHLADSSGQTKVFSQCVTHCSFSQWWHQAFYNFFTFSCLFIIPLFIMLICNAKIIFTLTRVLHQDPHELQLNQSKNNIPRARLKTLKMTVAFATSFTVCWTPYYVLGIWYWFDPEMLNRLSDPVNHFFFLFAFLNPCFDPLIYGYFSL
# Sequence of Muscarinic acetylcholine receptor M1 (Homo sapiens) (P11229 whole entry, looked up): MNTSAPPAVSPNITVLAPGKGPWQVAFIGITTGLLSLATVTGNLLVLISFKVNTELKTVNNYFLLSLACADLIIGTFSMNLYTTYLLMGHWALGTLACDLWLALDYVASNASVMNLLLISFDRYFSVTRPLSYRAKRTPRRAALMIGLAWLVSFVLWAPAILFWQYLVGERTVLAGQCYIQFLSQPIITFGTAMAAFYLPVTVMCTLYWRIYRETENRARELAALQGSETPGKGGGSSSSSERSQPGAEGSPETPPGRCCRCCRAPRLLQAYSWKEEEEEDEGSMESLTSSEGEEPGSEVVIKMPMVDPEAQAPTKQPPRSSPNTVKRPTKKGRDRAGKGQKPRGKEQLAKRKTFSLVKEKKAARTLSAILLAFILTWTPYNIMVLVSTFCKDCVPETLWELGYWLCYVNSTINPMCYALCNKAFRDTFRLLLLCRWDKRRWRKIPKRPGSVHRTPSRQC
smiles,measurement,setting,value
COC(=O)C1=C(C)NC(C)=C(C(=O)OCCCN2CCC(c3ccccc3)(c3ccccc3)CC2)C1c1cccc([N+](=O)[O-])c1 (stereo not drawn),Potency,[1],inactive
same,Potency,[2],inactive
same,Potency,[3],inactive
same,Potency,[4],inactive
same,Potency,[5],inactive
same,Potency,[6],inactive
same,Potency,[7],inactive
same,Potency,[8],inactive
same,Potency,[9],inactive
same,Potency,[10],inactive
same,Potency,[11],inactive
same,Potency,[12],inactive
N[C@@H](Cc1ccc(O)cc1)C(=O)O,activity change,[1],"-0.862% [at 5.22 µM, stronger effect = higher value]"
same,activation,[2],1.73% [at 5.23 µM]
same,"activity change, negative = cytotoxicity",[13],14.2% [at 5.99 µM]
same,"activity, negative = inhibition",[7],17.7% [at 5.62 µM]
same,activation,[8],0.614% [at 7.02 µM]
same,"activity, negative = inhibition",[9],-1.5% [at 5.58 µM]
same,activation,[14],-0.513% [at 8.39 µM]
same,"activity change, negative = inhibition",[15],0.559% [at 8.39 µM]
same,"activity change, negative = inhibition",[11],-0.134% [at 8.39 µM]
same,activation,[16],15.9% [at 8.39 µM]
same,"activity change, negative = inhibition",[12],0.318% [at 8.38 µM]
COC(=O)c1nc(Cl)c(Cl)nc1N,Potency,[2],inactive
same,Potency,[3],inactive
same,Potency,[7],inactive
same,Potency,[8],inactive
same,Potency,[9],inactive
same,Potency,[10],inactive
same,Potency,[11],inactive
same,Potency,[17],inactive
same,Potency,[12],inactive
CC(COc1ccc(C(C)(C)C)cc1)OS(=O)OCCCl (stereo not drawn),Potency,[1],inactive
same,Potency,[2],inactive
same,Potency,[4],inactive
same,Potency,[6],inactive
same,Potency,[18],inactive
same,Potency,[7],inactive
same,Potency,[9],inactive
same,Potency,[14],inactive
same,Potency,[15],43.5 µM (active)
same,Potency,[11],inactive
same,Potency,[17],inactive
same,Potency,[12],inactive
O=C(CCCN1CCC(O)(c2ccc(Cl)cc2)CC1)c1ccc(F)cc1,Potency,[19],inactive
same,Potency,[2],inactive
same,Potency,[13],inactive
same,Potency,[18],inactive
same,Potency,[14],inactive
same,Potency,[15],inactive
same,Potency,[11],inactive
same,Potency,[16],inactive
CCCCc1cc2ccccc2c(OCCN(C)C)n1,Potency,[19],inactive
same,Potency,[2],inactive
same,Potency,[3],inactive
same,Potency,[4],inactive
same,Potency,[5],inactive
same,Potency,[18],inactive
same,Potency,[7],inactive
same,Potency,[8],inactive
same,Potency,[10],inactive
same,Potency,[14],inactive
same,Potency,[15],inactive
same,Potency,[17],inactive
same,Potency,[12],inactive
CCCC1C(CC)=CC(CC)=CN1c1ccccc1 (stereo not drawn),Potency,[19],inactive
same,Potency,[2],inactive
same,Potency,[3],inactive
same,Potency,[4],inactive
same,Potency,[13],inactive
same,Potency,[7],inactive
same,Potency,[8],inactive
same,Potency,[9],inactive
same,Potency,[10],inactive
same,Potency,[11],inactive
same,Potency,[17],inactive
C[C@@H]1CC[C@H]2C(C)(C)[C@H]3C[C@@]12CC[C@@]3(C)O,Potency,[19],inactive
same,Potency,[2],inactive
same,Potency,[3],inactive
same,Potency,[4],inactive
same,Potency,[5],inactive
same,Potency,[6],inactive
same,Potency,[13],inactive
same,Potency,[18],inactive
same,Potency,[7],inactive
same,Potency,[8],48.9 µM (active)
same,Potency,[9],inactive
same,Potency,[10],inactive
same,Potency,[14],inactive
same,Potency,[15],inactive
same,Potency,[11],inactive
same,Potency,[17],inactive
same,Potency,[12],inactive
CC(=O)N(C)C,Potency,[7],inactive
same,Potency,[8],inactive
same,Potency,[9],inactive
same,Potency,[10],inactive
same,Potency,[11],inactive
same,Potency,[17],inactive
same,Potency,[12],inactive
O=[N+]([O-])c1cc([N+](=O)[O-])c2ccc(S(=O)(=O)O)cc2c1O,Potency,[5],inactive
same,Potency,[6],inactive
same,Potency,[13],inactive
